The nature of this experiment: NCI Yeast Anticancer Drug Screen. Data for the rad50EPP+ strain (AID 151).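 Also: 0% = growth of vehicle-treated control cultures.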 As to conditions: S. cerevisiae rad50 mutant strain, stronger effect = higher value. As to the method: Growth inhibition of yeast strains with defined genetic alterations is measured as a screen for potential anti-cancer activity. Selected strains with alterations in DNA damage repair or cell cycle control were exposed to compounds and growth inhibition was measured relative to vehicle treated controls. The strain used in this assay is rad50EPP+

Compounds without any hit were thinned out: in the full panel of roughly 79,000, 15% have a hit. A number with no mark means an inactive call. Activity calls are given as the source filed them. Rule as the data show it: active = growth inhibition above about 70%; inactive = the rest.

Regarding `Cc1ccccc1NC(=O)Cc1csc(N/N=C2\NC(=O)/C(=C/c3cccc([N+](=O)[O-])c3)S2)n1`, the growth inhibition (at 1.2 µM) was 4%; the growth inhibition (at 3.7 µM) was 9%; the growth inhibition (at 11.0 µM) was 15%; the growth inhibition (at 33.0 µM) is 39%; the growth inhibition (at 100.0 µM) is 51%.
Taken in the same sequence, the figures for `CCN1/C(=C/c2ccc3ccccc3[n+]2CC)C=Cc2ccccc21` were 4%, 6%, 8%, 67% and 92% (active).
For the molecule `N#C/C(=C1C=C(Br)/C(=N\O)C=C\1Cl)c1cccc2ccccc12`, the growth inhibition is 18% (at 1.2 µM); 36% (at 3.7 µM); 63% (at 11.0 µM); 55% (at 33.0 µM); 88% (active) (at 100.0 µM).
With `CCCCCCCCCCCc1nc(N)n[nH]1`, the growth inhibition is -1% (at 1.2 µM); 7% (at 3.7 µM); 16% (at 11.0 µM); 55% (at 33.0 µM); 70% (active) (at 100.0 µM).
Consider `COc1ccc(N=Nc2ccc3oc(=O)c(C(=O)Nc4ccccc4)cc3c2)cc1`, for which the growth inhibition runs as follows: (at 1.2 µM) 6%; (at 3.7 µM) 45%; (at 11.0 µM) 83% (active); (at 33.0 µM) 94% (active); (at 100.0 µM) 95% (active).
The matching figures for `Cc1cccc(/C=N\NC(=S)N2CCCCC2)n1`: -10%, -17%, 86% (active), 97% (active) and 97% (active).
The matching figures for `COc1cccc(C(c2cc3c(cc2O)OCO3)N2CCOCC2)c1OC` (stereo not given): -6%, -7%, 0%, 11% and 56%.
In the case of `O=[N+]([O-])c1cccc2nc3ccccc3c(NCCc3cccc[n+]3[O-])c12`, the growth inhibition by setting is: (at 1.2 µM) 21%; (at 3.7 µM) 43%; (at 11.0 µM) 72% (active); (at 33.0 µM) 82% (active); (at 100.0 µM) 90% (active).

Source of the values: PubChem BioAssay (NCI).
